Inconclusive results are not listed. The source holds several records for some structures; these can differ, active in one and inactive in another. Calls of active or inactive are those of the source. How the source made its calls, unless noted: active means hit-call score of the fitted dose curve at least 0.9, where 1 is the maximum; inconclusive means response in the unintended direction; inactive means score below 0.9.

For assay [1], the target named is human Retinoic Acid Receptor beta (RARb), RARB (gene 5915) (UniProt P10826). The assay can be described thus: ATG_RARb_TRANS: Attagene TRANS-FACTORIAL HepG2 Assay for human Retinoic Acid Receptor beta (AID 2283004). In short, it runs like this: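 Transient transfection of HepG2 with multiple reporter units → chemical dosing, 24 h → total RNA isolation → RT with oligo(dT) → reporter-specific PCR, 6-FAM primer extension, HpaI digest → capillary electrophoresis. Positive direction vs DMSO control.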

The target in assay [2] is Peroxisome proliferator-activated receptor gamma (Homo sapiens) (UniProt P37231). In words: ATG_PPARg_TRANS: Attagene TRANS-FACTORIAL HepG2 Assay for human Peroxisome Proliferator-activated Receptor-gamma (PPARg) (AID 2283007). In short, it runs like this: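 HepG2 cells transiently transfected with multiplexed GAL4-UAS reporter units and exogenous chimeric NR-Gal4 proteins; reporter mRNA quantified after 24 h compound exposure by RT-PCR, fluorescent labelling, HpaI digestion and capillary electrophoresis; gain-of-signal fitted versus DMSO baseline.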

Assay [3] has as its target Nuclear receptor subfamily 1 group I member 2 (Homo sapiens) (UniProt O75469). In words: ATG_PXR_TRANS: Attagene TRANS-FACTORIAL HepG2 Assay for human Pregnane X Receptor (PXR) (AID 2283008). Summed up:
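Read-out is fluorescence of labelled reporter cDNA fragments separated by capillary electrophoresis after RT-PCR and HpaI digestion. Source: HepG2 cells carrying PXR-GAL4/UAS reporter constructs, treated 24 h; activity fitted upward relative to DMSO.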

The target of assay [4] is human RAR-related Orphan Receptor beta (RORb), RORB (gene 6096) (UniProt Q92753). The assay can be described thus: ATG_RORb_TRANS: Attagene TRANS-FACTORIAL HepG2 Assay for human RAR-related Orphan Receptor beta (RORb) (AID 2283010). Summed up:
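In this TRANS-format test, human HepG2 cells express chimeric NR-Gal4 fusion proteins driving GAL4-UAS reporters. After 24 h dosing, reporter transcripts are measured by fluorescent RT-PCR/capillary electrophoresis, with DMSO as negative control.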

Assay [5] has as its target human Retinoid X Receptor beta (RXRb), RXRB (gene 6257) (UniProt P28702). The assay can be described thus: ATG_RXRb_TRANS: Attagene TRANS-FACTORIAL HepG2 Assay for human Retinoid X Receptor beta (RXRb) (AID 2283013). In short, it runs like this:
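Multiplexed TRANS reporter assay in HepG2; 24 h dosing; reporter mRNA by RT-PCR/CE fluorescence; gain-of-signal relative to DMSO.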

Assay [6] addresses human Vitamin D Receptor (VDR), VDR (gene 7421) (UniProt P11473). In words: ATG_VDR_TRANS: Attagene TRANS-FACTORIAL HepG2 Assay for human Vitamin D Receptor (VDR) (AID 2283022). In short, it runs like this: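 Steps: transfect HepG2 with GAL4-UAS-driven reporter constructs; dose compounds 24 h; isolate RNA, reverse-transcribe, PCR-amplify with 6-FAM-labelled primer extension and HpaI digestion; quantify fragments by capillary electrophoresis relative to DMSO.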

In assay [7] the target is Retinoic acid receptor alpha (Homo sapiens) (UniProt P10276). The assay can be described thus: ATG_RARa_TRANS: Attagene TRANS-FACTORIAL HepG2 Assay for human Retinoic Acid Receptor alpha (RARa) (AID 2283005). Summed up:
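Reporter transcripts, measured by RT-PCR with fluorescent labeling and capillary electrophoresis after 24 h dosing, reflect activity of an exogenous human RARa–GAL4 fusion in transiently transfected HepG2. Fitted for increase relative to DMSO.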

Assay [8] in a line: BSK_3C_Proliferation: Cell Proliferation Assessment in the BioMAP Diversity Plus: 3C Assay (AID 2283006; active means hit-call score of the fitted dose curve at least 0.9, where 1 is the maximum; inactive means score below 0.9;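 on AC50: potency may reflect either rise or fall in cell number versus DMSO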). To be noted: primary human endothelial cells (HUVEC). Summed up:
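Proliferation of human vascular endothelial primary cells after 48 h dosing, quantified as SRB-stained protein at 560 nm relative to DMSO.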

Assay [9] has as its target human Retinoic Acid Receptor gamma (RARg), RARG (gene 5916) (UniProt P13631). In words: ATG_RARg_TRANS: Attagene TRANS-FACTORIAL HepG2 Assay for human Retinoic Acid Receptor gamma (RARg) (AID 2283009).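 On AC50: AC50 is for reporter induction above DMSO meaning RARg activation.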 Summed up:
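HepG2, RARg-GAL4 TRANS system, 24 h exposure; reporter mRNA by RT-PCR + CE fluorescence; increase over DMSO.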

Assay [10] concerns the target human RAR-related Orphan Receptor gamma (RORg), RORC (gene 6097) (UniProt P51449). The assay can be described thus: ATG_RORg_TRANS: Attagene TRANS-FACTORIAL HepG2 Assay for human RAR-related Orphan Receptor gamma (RORg) (AID 2283011). Summed up:
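First, HepG2 liver cells were transfected with GAL4-UAS-driven reporter constructs and the RORg-Gal4 fusion. Next, they were treated with chemical for 24 h. Finally, reporter mRNA was quantified by RT-PCR and capillary electrophoresis, with upward activity fitted against DMSO.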

The target in assay [11] is Retinoic acid receptor RXR-alpha (Homo sapiens) (UniProt P19793). In words: ATG_RXRa_TRANS: Attagene TRANS-FACTORIAL HepG2 Assay for human Retinoid X Receptor alpha (RXRa) (AID 2283012). Summed up:
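Cells (HepG2) carried transiently transfected GAL4-responsive reporter units. Following a 24 h chemical incubation, reporter mRNA induction was read via RT-PCR fragment analysis; DMSO served as negative control and baseline.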

Read-out in assay [12]: E-selectin (Homo sapiens) (UniProt P16581)
The assay can be described thus: BSK_3C_Eselectin: BioMAP Diversity Plus: 3C Assay for Eselectin Biomarker Activity (AID 2283015; active means hit-call score of the fitted dose curve at least 0.9, where 1 is the maximum; inactive means score below 0.9;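 on outcome: cell surface E-selectin protein quantified by ELISA 24 h after dosing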). The conditions noted are these: primary human endothelial cells (HUVEC); actives raise or lower the signal. Summed up:
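ELISA read-out of E-selectin on endothelial monolayers after 24 h chemical treatment. Human umbilical vein primary cells served as the system, with DMSO defining baseline activity for bidirectional fitting.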

Read-out in assay [13]: Interleukin-1 alpha (IL1a), IL1A (gene 3552)
In words: BSK_BE3C_IL1a: BioMAP Diversity Plus: BE3C Assay for Interleukin-1 alpha (IL1a) Biomarker Activity (AID 2283016; active means hit-call score of the fitted dose curve at least 0.9, where 1 is the maximum; inactive means score below 0.9). To be noted: primary human bronchial epithelial cells; actives raise or lower the signal. In short, it runs like this:
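Cultures of primary human bronchial epithelial cells receive test chemical. After 24 h, IL-1a is quantified by ELISA, while parallel wells are fixed in TCA and SRB-stained for total protein. Changes in either direction are fitted relative to DMSO.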

Read-out in assay [14]: Monocyte Chemoattractant Protein-1 (MCP1), CCL2 (gene 6347)
The assay can be described thus: BSK_3C_MCP1: BioMAP Diversity Plus: 3C Assay for Monocyte Chemoattractant Protein-1 (MCP1) Biomarker Activity (AID 2283017; active means hit-call score of the fitted dose curve at least 0.9, where 1 is the maximum; inactive means score below 0.9). The conditions noted are these: primary human endothelial cells (HUVEC); actives raise or lower the signal. In short, it runs like this:
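ELISA read-out of MCP-1 from human umbilical vein endothelial cell cultures harvested 24 h post-dosing. Gain or loss of signal was fitted relative to DMSO.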

Read-out in assay [15]: Monocyte Chemoattractant Protein-1 (MCP1), CCL2 (gene 6347)
The assay can be described thus: BSK_4H_MCP1: BioMAP Diversity Plus: 4H Assay for Monocyte Chemoattractant Protein-1 (MCP1) Biomarker Activity (AID 2283018; active means hit-call score of the fitted dose curve at least 0.9, where 1 is the maximum; inactive means score below 0.9). The conditions noted are these: primary human endothelial cells (HUVEC); actives raise or lower the signal. In short, it runs like this:
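Readout: MCP-1 ELISA on compound-treated HUVEC, sampled 24 h post-dosing. Baseline and negative control DMSO; bidirectional fit. Overt toxicity checked alongside by sulforhodamine B protein staining at time of biomarker measurement.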

Read-out in assay [16]: Human Leukocyte Antigen - DR isotype (HLADR), HLA-DRA (gene 3122)
The assay can be described thus: BSK_3C_HLADR: BioMAP Diversity Plus: 3C Assay for Human Leukocyte Antigen - DR isotype (HLADR) Biomarker Activity (AID 2283019; active means hit-call score of the fitted dose curve at least 0.9, where 1 is the maximum; inactive means score below 0.9). The conditions noted are these: primary human endothelial cells (HUVEC); actives raise or lower the signal. Summed up: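 ELISA readout of surface HLA-DR on human umbilical vein endothelium, taken 24 h after chemical treatment. Gain- and loss-of-signal were both fitted relative to DMSO.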

Assay [17] in a line: BSK_3C_SRB: Viability Assessment in the BioMAP Diversity Plus: 3C Assay (AID 2283023; active means hit-call score of the fitted dose curve at least 0.9, where 1 is the maximum; inactive means score below 0.9;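 further: fitted both ways against DMSO so a hit may be signal rise or drop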). The conditions noted are these: primary human endothelial cells (HUVEC). Summed up: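 Absorbance at 560 nm of sulforhodamine B-stained (0.1%) total protein served as a cytotoxicity readout in human umbilical vein endothelial cells, 24 h after chemical treatment. Signal was fitted bidirectionally relative to DMSO.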

The target in assay [18] is human Thyroid Receptor alpha (THRa1), THRA (gene 7067) (UniProt P10827). In words: ATG_THRa1_TRANS: Attagene TRANS-FACTORIAL HepG2 Assay for human Thyroid Receptor alpha (THRa1) (AID 2283014). In short, it runs like this: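 Reporter transcript induction, read by capillary electrophoresis of 6-FAM-labelled RT-PCR products, reflects activity of a transfected THRa1-Gal4 fusion in HepG2 liver cells. Cells were dosed for 24 h; activity was fitted in the positive direction against DMSO.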

Read-out in assay [19]: Interleukin-8 (IL8), CXCL8 (gene 3576)
In words: BSK_3C_IL8: BioMAP Diversity Plus: 3C Assay for Interleukin-8 (IL8) Biomarker Activity (AID 2283020; active means hit-call score of the fitted dose curve at least 0.9, where 1 is the maximum; inactive means score below 0.9). To be noted: primary human endothelial cells (HUVEC); actives raise or lower the signal. Summed up:
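Human vascular endothelial cells (umbilical vein) in the 3C system; IL-8 level detected by ELISA at 24 h post-dose, with DMSO as baseline.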

Read-out in assay [20]: Monokine induced gamma interferon (MIG), CXCL9 (gene 4283)
The assay can be described thus: BSK_3C_MIG: BioMAP Diversity Plus: 3C Assay for Monokine induced gamma interferon (MIG) Biomarker Activity (AID 2283021; active means hit-call score of the fitted dose curve at least 0.9, where 1 is the maximum; inactive means score below 0.9). To be noted: primary human endothelial cells (HUVEC); actives raise or lower the signal. Summed up:
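After 24 h of treatment, human umbilical vein endothelial cultures (3C system) had their MIG biomarker level determined by ELISA, with DMSO serving as negative control.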

Sequence of human Retinoid X Receptor beta (RXRb), RXRB (gene 6257) (P28702 whole entry, looked up): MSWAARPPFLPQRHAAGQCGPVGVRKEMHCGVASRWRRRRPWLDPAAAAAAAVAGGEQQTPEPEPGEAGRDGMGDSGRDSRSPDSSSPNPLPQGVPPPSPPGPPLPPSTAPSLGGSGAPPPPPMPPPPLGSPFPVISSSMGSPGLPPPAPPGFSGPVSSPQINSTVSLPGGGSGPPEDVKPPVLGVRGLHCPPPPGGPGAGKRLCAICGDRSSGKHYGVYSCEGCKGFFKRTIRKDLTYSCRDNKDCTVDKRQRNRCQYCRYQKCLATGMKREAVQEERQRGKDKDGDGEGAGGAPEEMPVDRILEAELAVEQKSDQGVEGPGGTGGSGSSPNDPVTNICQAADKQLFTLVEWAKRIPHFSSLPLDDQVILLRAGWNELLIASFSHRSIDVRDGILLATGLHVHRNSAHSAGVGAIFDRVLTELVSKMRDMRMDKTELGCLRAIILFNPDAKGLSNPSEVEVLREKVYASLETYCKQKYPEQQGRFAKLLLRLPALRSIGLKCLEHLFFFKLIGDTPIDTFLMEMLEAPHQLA
Sequence of human Vitamin D Receptor (VDR), VDR (gene 7421) (P11473 whole entry, looked up, the tested form may be a part): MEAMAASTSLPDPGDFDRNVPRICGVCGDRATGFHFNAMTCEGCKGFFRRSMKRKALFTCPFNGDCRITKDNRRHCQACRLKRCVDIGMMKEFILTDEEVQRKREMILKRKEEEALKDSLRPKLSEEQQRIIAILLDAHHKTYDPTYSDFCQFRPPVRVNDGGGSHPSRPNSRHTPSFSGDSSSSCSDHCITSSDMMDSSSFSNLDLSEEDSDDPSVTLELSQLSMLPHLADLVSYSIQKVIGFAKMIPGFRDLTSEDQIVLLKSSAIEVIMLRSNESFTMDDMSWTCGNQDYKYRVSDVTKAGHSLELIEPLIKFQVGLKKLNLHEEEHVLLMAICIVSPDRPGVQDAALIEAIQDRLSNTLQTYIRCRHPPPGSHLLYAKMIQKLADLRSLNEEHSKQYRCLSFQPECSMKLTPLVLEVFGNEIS
Sequence of human Retinoic Acid Receptor beta (RARb), RARB (gene 5915) (P10826 whole entry, looked up): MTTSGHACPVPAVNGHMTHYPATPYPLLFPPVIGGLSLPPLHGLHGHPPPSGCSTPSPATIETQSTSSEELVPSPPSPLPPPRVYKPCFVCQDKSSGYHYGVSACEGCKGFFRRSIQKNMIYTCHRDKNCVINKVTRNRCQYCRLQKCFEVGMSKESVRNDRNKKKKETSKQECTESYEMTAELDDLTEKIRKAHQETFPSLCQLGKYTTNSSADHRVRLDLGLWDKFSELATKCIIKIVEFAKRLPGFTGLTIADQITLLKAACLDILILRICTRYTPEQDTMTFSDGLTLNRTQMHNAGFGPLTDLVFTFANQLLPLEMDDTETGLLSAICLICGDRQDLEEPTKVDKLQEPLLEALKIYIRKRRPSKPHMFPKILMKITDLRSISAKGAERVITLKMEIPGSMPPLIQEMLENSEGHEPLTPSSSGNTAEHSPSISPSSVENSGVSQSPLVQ
Sequence of Nuclear receptor subfamily 1 group I member 2 (Homo sapiens) (O75469 whole entry, looked up, the tested form may be a part): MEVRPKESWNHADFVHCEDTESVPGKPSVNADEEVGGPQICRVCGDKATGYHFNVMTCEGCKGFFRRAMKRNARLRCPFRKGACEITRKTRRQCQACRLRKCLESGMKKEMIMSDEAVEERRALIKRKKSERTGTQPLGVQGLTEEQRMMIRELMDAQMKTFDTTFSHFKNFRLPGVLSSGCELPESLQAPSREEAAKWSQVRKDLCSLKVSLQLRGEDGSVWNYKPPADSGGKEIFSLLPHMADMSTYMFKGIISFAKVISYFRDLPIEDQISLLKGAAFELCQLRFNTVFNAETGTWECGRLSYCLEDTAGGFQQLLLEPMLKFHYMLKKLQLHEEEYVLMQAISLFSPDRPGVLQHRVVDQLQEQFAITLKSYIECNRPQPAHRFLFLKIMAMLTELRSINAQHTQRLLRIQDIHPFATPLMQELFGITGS
Sequence of human Retinoic Acid Receptor gamma (RARg), RARG (gene 5916) (P13631 whole entry, looked up, the tested form may be a part): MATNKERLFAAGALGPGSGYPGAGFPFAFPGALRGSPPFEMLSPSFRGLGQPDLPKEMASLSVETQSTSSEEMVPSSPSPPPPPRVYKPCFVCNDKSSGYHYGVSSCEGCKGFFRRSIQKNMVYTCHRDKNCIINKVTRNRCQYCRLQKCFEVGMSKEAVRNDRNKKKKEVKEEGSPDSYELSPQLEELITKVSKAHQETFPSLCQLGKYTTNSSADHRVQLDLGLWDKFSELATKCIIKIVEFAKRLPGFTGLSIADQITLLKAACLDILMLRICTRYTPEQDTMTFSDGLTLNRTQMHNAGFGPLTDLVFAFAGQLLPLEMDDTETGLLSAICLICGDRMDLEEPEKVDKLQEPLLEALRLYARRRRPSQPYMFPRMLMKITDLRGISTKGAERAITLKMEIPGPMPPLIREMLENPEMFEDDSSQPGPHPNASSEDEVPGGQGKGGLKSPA
Sequence of Peroxisome proliferator-activated receptor gamma (Homo sapiens) (P37231 whole entry, looked up, the tested form may be a part): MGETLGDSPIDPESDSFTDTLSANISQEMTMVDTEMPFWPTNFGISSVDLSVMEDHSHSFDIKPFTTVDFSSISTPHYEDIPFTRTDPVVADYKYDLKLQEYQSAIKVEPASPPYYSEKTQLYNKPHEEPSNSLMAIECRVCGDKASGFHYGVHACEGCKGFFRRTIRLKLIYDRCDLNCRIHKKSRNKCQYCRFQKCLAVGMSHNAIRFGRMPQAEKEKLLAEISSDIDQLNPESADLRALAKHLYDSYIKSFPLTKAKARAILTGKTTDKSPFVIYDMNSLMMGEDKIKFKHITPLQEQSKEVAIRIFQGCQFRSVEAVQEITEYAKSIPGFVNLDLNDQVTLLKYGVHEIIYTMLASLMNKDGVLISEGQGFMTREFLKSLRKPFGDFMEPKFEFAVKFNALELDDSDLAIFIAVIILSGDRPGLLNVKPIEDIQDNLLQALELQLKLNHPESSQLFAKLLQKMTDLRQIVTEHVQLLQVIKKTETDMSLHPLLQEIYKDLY
Sequence of Retinoic acid receptor RXR-alpha (Homo sapiens) (P19793 whole entry, looked up, the tested form may be a part): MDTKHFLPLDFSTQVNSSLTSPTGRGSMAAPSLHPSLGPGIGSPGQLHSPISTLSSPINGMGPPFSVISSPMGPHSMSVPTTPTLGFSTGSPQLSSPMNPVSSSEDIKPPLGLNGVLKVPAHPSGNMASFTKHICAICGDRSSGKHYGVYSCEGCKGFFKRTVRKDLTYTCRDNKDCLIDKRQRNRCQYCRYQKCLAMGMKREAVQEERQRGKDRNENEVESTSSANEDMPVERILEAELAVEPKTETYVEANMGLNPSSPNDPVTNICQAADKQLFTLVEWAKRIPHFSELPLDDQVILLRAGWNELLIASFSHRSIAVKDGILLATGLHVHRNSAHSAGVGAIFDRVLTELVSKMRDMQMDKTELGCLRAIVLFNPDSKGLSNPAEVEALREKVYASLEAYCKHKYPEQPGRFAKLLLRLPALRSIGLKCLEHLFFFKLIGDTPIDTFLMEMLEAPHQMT
Sequence of human RAR-related Orphan Receptor gamma (RORg), RORC (gene 6097) (P51449 whole entry, looked up, the tested form may be a part): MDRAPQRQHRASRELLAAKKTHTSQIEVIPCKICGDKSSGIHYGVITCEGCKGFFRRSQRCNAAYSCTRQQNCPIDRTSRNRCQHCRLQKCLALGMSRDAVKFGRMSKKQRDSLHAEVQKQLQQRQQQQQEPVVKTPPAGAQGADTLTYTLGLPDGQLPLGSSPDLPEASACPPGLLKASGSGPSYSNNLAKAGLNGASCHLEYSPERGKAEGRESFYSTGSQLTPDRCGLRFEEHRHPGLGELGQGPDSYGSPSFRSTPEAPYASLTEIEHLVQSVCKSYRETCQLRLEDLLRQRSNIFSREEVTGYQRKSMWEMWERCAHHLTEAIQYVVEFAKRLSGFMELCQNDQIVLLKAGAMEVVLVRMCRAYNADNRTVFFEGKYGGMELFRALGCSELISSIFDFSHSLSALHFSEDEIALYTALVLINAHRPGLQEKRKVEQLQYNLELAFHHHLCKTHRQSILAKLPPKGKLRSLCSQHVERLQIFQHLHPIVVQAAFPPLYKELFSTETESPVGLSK
Sequence of Retinoic acid receptor alpha (Homo sapiens) (P10276 whole entry, looked up, the tested form may be a part): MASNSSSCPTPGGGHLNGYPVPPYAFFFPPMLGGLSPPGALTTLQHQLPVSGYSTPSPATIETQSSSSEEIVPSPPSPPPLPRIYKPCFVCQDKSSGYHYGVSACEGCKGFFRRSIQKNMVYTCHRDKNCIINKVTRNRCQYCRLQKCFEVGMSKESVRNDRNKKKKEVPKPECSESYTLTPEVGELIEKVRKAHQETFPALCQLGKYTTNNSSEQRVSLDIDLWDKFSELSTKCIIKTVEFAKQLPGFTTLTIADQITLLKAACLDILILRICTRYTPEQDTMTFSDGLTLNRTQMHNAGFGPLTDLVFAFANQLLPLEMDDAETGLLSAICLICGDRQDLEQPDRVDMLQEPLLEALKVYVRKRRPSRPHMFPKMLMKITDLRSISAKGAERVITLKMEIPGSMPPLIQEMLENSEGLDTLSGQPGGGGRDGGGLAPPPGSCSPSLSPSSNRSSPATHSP
Sequence of human RAR-related Orphan Receptor beta (RORb), RORB (gene 6096) (Q92753 whole entry, looked up, the tested form may be a part): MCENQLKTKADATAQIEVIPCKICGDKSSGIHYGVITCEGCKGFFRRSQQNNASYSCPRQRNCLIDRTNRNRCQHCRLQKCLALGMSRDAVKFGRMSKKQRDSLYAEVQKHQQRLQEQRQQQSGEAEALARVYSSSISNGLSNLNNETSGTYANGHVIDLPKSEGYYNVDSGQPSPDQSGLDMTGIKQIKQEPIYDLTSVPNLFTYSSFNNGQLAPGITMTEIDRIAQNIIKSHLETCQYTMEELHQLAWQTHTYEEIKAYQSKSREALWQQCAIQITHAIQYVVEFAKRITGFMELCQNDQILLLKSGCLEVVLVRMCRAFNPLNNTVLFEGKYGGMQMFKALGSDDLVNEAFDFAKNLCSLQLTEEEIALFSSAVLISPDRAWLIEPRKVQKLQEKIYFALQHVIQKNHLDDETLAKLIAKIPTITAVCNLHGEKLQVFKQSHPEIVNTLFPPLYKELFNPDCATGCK

As for `O=C/C=C/c1ccccc1`, the call in [1], in assay [4], in [5] and in assay [6] was inactive. The half-maximal activity concentration (AC50) in assay [2] was 28.7 µM (active); in assay [3] it was 12.1 µM (active).

For `CCCCCCCCc1ccc(O)cc1`, the result in assay [1], in [7], in [3], in assay [9], in assay [10] and in assay [11] was inactive. Further, the call in [6] was inactive. Besides, the AC50 is 8.43 µM (active) in assay [8]; 22 µM (active) in assay [2]; 7.55 µM (active) in assay [3]; 33.5 µM (active) in assay [9]; 24.5 µM (active) in assay [5]; 31.7 µM (active) in [12]. The AC50 was 32.6 µM (active) in assay [13]; 34.1 µM (active) in [14]; 20.1 µM (active) in [15]; 31.5 µM (active) in assay [16]; 31.2 µM (active) in assay [17].

With `CC(C#N)CCC#N` (centres undefined), the outcome in assay [1], in assay [2], in assay [3], in assay [9] and in assay [5] was inactive.

Consider `O=Cc1cccc(Oc2ccccc2)c1`, for which the result in assay [1], in assay [8], in assay [2], in [3], in assay [4] and in [5] was inactive. Besides, the call in assay [18], in assay [12], in assay [13], in assay [14], in [15] and in [16] was inactive. Besides, the outcome in assay [19], in [20], in [6] and in [17] was inactive.

With `CCC(C)c1cccc(C(C)CC)c1O` (centres undefined), the outcome in assay [1], in assay [7], in [2], in assay [9], in assay [10] and in [11] was inactive. The outcome in [6] was inactive. In addition, the AC50 is 4.53 µM (active) in [3] and 26.3 µM (active) in [5].

The term AC50 denotes the concentration giving half of the maximal activity seen.

The values are drawn from PubChem BioAssay (EPA / NIEHS).
